# IL2 activator: activators of IL-2; IL-2 activation reporter assay, cell-based qHTS; stimulated with anti-CD3/CD4/CD28 beads; in transgenic mouse T cells; activation, % (series mostly up to about 46 µM); hit rate 0.065% among 360,000; AID 652025; in the data active = activation above about 50%; inconclusive = mostly about 30% to 49%; note: 0% is about no effect
#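 Unstimulated transgenic mouse T cells; 60-min compound exposure; bead-based TCR/CD4/CD28 stimulation; 18 h culture, 37 degrees C; dual fluorescence (EGFP, DsRed) plate cytometry.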
# TRHR PAM: allosteric enhancers of human TRH receptor; P34981; TRHR cells, fluo-8 calcium fluorescence, EC20 TRH enhancement; enhancement, % at 2 µM; hit rate 0.66% among 360,000; AID 493056; in the data active = enhancement above about 30%; note: 0% is about no effect
# Target sequence (P34981 whole entry, looked up): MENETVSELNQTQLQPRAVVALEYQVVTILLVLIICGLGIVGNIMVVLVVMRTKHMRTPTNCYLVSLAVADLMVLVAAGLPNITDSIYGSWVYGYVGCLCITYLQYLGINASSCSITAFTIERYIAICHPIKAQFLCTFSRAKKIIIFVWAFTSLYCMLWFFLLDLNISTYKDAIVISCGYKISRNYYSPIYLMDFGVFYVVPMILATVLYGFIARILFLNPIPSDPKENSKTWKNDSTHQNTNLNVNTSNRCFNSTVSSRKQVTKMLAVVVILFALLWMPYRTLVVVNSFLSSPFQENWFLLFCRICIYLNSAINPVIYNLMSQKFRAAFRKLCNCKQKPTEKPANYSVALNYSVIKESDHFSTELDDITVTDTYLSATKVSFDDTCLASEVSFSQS
#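 TRHR-expressing cells loaded with fluo-8 calcium dye were read kinetically (ex 480/em 530) during compound addition, then stimulated with an EC20 of TRH (10 nM final). Enhancement of the Gq-mediated intracellular calcium response was scored.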
# TRHR ag: agonists of human TRH receptor | hit rate 0.18% among 360,000 | TRHR cells, calcium flux fluo-8, FDSS agonist mode | activation, % at 2 µM | AID 493084; in the data active = activation above about 30%; note: 0% is about no effect
#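 In this calcium-flux screen, cells bearing human TRHR are dye-loaded with fluo-8, baselined for 10 cycles, then exposed to library compounds; positive kinetic calcium responses during the agonist phase mark hits, with TRH as control.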
# CBFb-RUNX1 inh: inhibitors of human CBF-beta and RUNX1 interaction | AlphaScreen CBFb-His/RUNX1-biotin binding, biochemical | Potency, µM (titrated, usually from 59.8 µM), for inactives: top-dose activity, negative = inhibition, usual class: inhibitors | Q01196+Q13951 | AID 1477 | 230,000 tested, under 10 active; note: % of control where 0% means no effect
#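 His-tagged CBF-beta and biotinylated RUNX1 (30 nM each) were premixed 20 min at room temperature, exposed to compound for 15 min, then given nickel-chelate and streptavidin AlphaScreen beads (50 ng each). After 90 min, AlphaScreen signal was read.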
# MBNL1-CUG inh: MBNL1-poly(CUG) RNA binding inhibition; Q9NR56; TR-FRET MBNL1-His/biotin-(CUG)12 binding, 665/545 ratio; AID 2675; Potency, µM (doses to about 57.5 µM), without a hit: top-dose activity change, negative = inhibition, most hits filed as inhibitors; hit rate 0.036% among 280,000; active = well fitted inhibition curve with a large enough effect in the signal ratio, with a control signal flat, not every such curve was filed as active; inconclusive = small, poorly fitted or top-dose-only effect, or effect the other way, or a change in a side signal; inactive = no such curve, though single readings can be large or run the other way; the % refers to the signal ratio; note: potency is the fitted concentration of half-maximal effect; % is set by controls: 0 for no effect and ±100 for the full control effect
#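 MBNL1-His + Biotin-(CUG)12, cpd titration 92 nM–58 uM; Tb anti-His Ab 0.055 ng/ul, SA-XL665 5 nM (final); 60 min RT; ratiometric 665/545 nm, Ex 340 nm; normalized to buffer and full-complex controls.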
# Epigenetic derep: epigenetic control regulation, reporter derepression | AID 1865 | Potency, µM (highest dose often 53.9 µM), without a hit: at the top dose GFP activation, actives largely listed as activators | murine LDR cells, GFP reporter derepression, 30 h | hit rate 0.2% among 280,000; note: potency is the fitted concentration of half-maximal effect; % of control where 0% means no effect; nearly all actives have a fitted effect of over 60% in size
#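 Reporter derepression read as number of fluorescent GFP-positive objects, 20-120 um in size, counted by laser-scanning cytometer. Mouse LDR line with an epigenetically silenced CMV-GFP locus; compound incubation 30 h, 37 C.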
# Numbers without * were called inactive; u = inconclusive; x = no result shown. Shown are actives, neighbours in structure and some others; about 0.88% of the full set was active somewhere. Unless noted, calls come from the whole dose curve; as a rule, active = well fitted curve in the direction sought with a large enough effect; inconclusive = small, poorly fitted or top-dose-only effect, or another doubt; inactive = no such curve, though single readings can be large; an effect the other way counts as inactive or inconclusive.
SMILES,IL2 activator,TRHR PAM,TRHR ag,CBFb-RUNX1 inh,MBNL1-CUG inh,Epigenetic derep
CC(C)c1cc2c(s1)c1cnn(Cc3ccccc3F)c(=O)c1n2C,x,-2,0,x,x,x
Cn1c(=O)n(C)c2cc(NS(=O)(=O)c3ccccc3)c(NCc3ccccc3)cc21,x,30*,0,x,x,1%
Cc1ccc(C2C3=C(CC(C)(C)CC3=O)OC3=C2C(=O)CC(C)(C)C3)cc1,-1,6,0,2%,8%,0%
CC1(C)CCN2CCC(C)(C)c3c(O)ccc1c32,-1,2,34*,x,13%,x
Cc1nnc(NC(=O)CSc2nnc(Cc3cccn3C)n2-c2ccccc2)s1,-1,39*,0,1%,5%,1%
Cc1ccc(C(=O)NC2CCCC2)s1,-1,32*,0,x,-4%,x
COc1ccc(S(=O)(=O)c2c(Nc3ccc(C)cc3)sc(C(=O)c3ccc4c(c3)OCO4)c2N)cc1,x,1,6,x,x,7%
CCOC(=O)c1c(NC(=O)CC2Nc3ccccc3NC2=O)sc(C)c1C (stereo unspecified),158*,-2,0,2%,-3%,u
CN1/C(=C/C=C(/C#N)C(N)=O)C(C)(C)c2ccccc21,-3,x,x,3%,u,1%
Cc1cnn(-c2cc(N/N=C/c3cccc(F)c3)ncn2)c1,0,36*,-3,-2%,x,0%
CC(C)N(C(=O)Cn1cc(S(=O)(=O)Cc2ccc(C(F)(F)F)cc2)c2ccccc21)C(C)C,x,-1,1,x,x,-6%
O=C1CC(c2ccc(F)cc2)c2c(c3ccccc3[nH]c2=O)O1 (stereo unspecified),x,0,0,x,x,1%
Cc1ccc(C)c(NC(=O)CSc2n[nH]c(-c3ccccn3)n2)c1,-1,-3,1,x,0%,x
Cc1ccccc1OCC(=O)NNC(=O)CCc1ccccc1,0,32*,0,1%,2%,0%
O/N=C(\Cc1cscn1)c1ccc(O)cc1O,2,17,0,4%,3%,0%
CC(=O)c1cccc(NC(=O)Nc2ccccc2)c1,0,-5,1,x,0%,x
COc1ccc(-c2ccc3c(c2)S(=O)(=O)c2cccc(C(=O)NC4CCCCC4)c2C3=O)cc1OC,0,1,1,x,x,x
CC1NC(=O)NC1CCCCCC(=O)Nc1ccc(F)cc1 (stereo unspecified),0,-3,0,x,0.1µM*,0%
Cc1nc2ccn(Cc3ccco3)c(=O)c2cc1C(=O)NCc1ccccc1F,x,-1,0,x,x,1%
CCOC(=O)CC1C(=O)NCCN1c1nc2c(C)cccn2c(=O)c1/C=C1\SC(=S)N(CC(C)C)C1=O (stereo unspecified),x,0,24,-5%,-2%,7.9µM*
N#C/C(=C\c1ccc(Sc2ccccc2)o1)c1nc2ccccc2[nH]1,4,0,3,7%,27%,u
COc1ccc(CCn2c3c(c(=O)[nH]c2=O)C(NC(=O)c2ccccc2F)(C(F)(F)F)C(=O)N3)cc1OC (stereo unspecified),x,3,0,x,x,0%
Cn1nnnc1Sc1ncnc2scc(-c3ccc(C(=O)OC(C)(C)C)cc3)c12,x,4,0,x,x,x
Cc1cc2c(s1)c1cnn(Cc3ccc(-n4cncn4)cc3)c(=O)c1n2C,x,9,-1,x,x,x
Cn1nnnc1SCc1cccc(CSc2nnnn2C)n1,0,-3,1,3%,-7%,8%
COc1cccc(CNC(=O)CSc2nc3ccccc3nc2Cc2ccc(C)cc2)c1OC,x,33*,0,x,x,5%
COc1ccc(CNC(=O)Cc2ccc(NC(=O)N3CCSc4ncccc43)cc2)cc1,x,7,0,x,x,1%
C=C(C)C1CC=C(C)/C(=N/NC(=O)c2ccc(NC(=O)c3cccc(C)c3)cc2)C1 (stereo unspecified),0,x,x,1%,-6%,3%
Cc1noc(C)c1-c1ccc2ncnc(NCc3ccc(-c4ccccc4)cc3)c2c1,x,x,x,-18%,x,x
COc1ccc(-c2ccc(OC)c(C3C4C=CCCC4(C)C(=O)N3Cc3ccccc3)c2)cc1OC (stereo unspecified),x,x,x,-24%,x,x

# Compound activity from PubChem.
